Inconclusive results are not listed. Active and inactive are the calls of the source. Rule for the calls: active = hit-call score of the fitted dose curve at least 0.9, where 1 is the maximum; inconclusive = response in the unintended direction; inactive = score below 0.9.
Biological target: sheep Cyclooxygenase-2 (Cox2), PTGS2 (gene 443460) (UniProt P79208)
Assay: NVS_ENZ_oCOX2: NovaScreen (NVS) Enzymatic Assay for sheep Cyclooxygenase-2 (Cox2) (AID 2283231)
Experimental: NVS_ENZ_oCOX2 is a biochemical, single-readout assay that uses extracted gene-proteins from Ovine placenta in a tissue-based cell-free assay. Measurements were taken 0.66 hour after chemical dosing in a 96-well plate.NVS_ENZ_oCOX2 is one of one assay component(s) measured or calculated from the NVS_ENZ_oCOX2 assay. It is designed to make measurements of enzyme activity, a form of enzyme reporter, as detected with absorbance signals by Colorimetric technology.Data from the assay component NVS_ENZ_oCOX2 was analyzed into 1 assay endpoint. This assay endpoint, NVS_ENZ_oCOX2, was analyzed in the positive analysis fitting direction relative to DMSO as the negative control and baseline of activity. Using a type of enzyme reporter, loss-of-signal activity can be used to understand changes in the enzymatic activity as they relate to the gene PTGS2. Furthermore, this assay endpoint can be referred to as a primary readout, because this assay has produced multiple assay endpoints where this one serves a enzymatic activity function. To generalize the intended target to other relatable targets, this assay endpoint is annotated to the oxidoreductase intended target family, where the subfamily is cyclooxygenase.
Binding assays used specific radioligands (tritiated, iodinated) with non-radioactive competitive displacement ligands in agonist or antagonist protocols (as indicated) and various reference compounds and inhibitors to titrate specific binding to receptors and transporters. Most enzyme assays (CYPs, kinases, phosphatases, proteases, HDACs) used recombinant protein and specific substrates (fluorescence mostly, some colorimetric and radioactive) and inhibitors, followed by a biochemical separation of substrate and product. All assays for the biochemical HTS were initially run in duplicate at a single concentration (10 uM for CYP450 assays and 25 uM for all others). Assay-chemical combinations meeting a pre-defined threshold (e.g., 30% inhibition and other criteria defined below) were then run in singleton concentration-response format with maximum concentration of 20 uM for CYPs and 50 uM for all others. Each assay was run with positive and negative controls, and concurrent controls on every plate. The follow-up (secondary) screen tested active chemical-pairs in concentration series, as well as a few additional assays not tested in the primary screen, some selected negative inactives, and several cases re-run in the concentration series for confirmatory purposes.

Chain of sheep Cyclooxygenase-2 (Cox2), PTGS2 (gene 443460) (P79208 whole entry, looked up): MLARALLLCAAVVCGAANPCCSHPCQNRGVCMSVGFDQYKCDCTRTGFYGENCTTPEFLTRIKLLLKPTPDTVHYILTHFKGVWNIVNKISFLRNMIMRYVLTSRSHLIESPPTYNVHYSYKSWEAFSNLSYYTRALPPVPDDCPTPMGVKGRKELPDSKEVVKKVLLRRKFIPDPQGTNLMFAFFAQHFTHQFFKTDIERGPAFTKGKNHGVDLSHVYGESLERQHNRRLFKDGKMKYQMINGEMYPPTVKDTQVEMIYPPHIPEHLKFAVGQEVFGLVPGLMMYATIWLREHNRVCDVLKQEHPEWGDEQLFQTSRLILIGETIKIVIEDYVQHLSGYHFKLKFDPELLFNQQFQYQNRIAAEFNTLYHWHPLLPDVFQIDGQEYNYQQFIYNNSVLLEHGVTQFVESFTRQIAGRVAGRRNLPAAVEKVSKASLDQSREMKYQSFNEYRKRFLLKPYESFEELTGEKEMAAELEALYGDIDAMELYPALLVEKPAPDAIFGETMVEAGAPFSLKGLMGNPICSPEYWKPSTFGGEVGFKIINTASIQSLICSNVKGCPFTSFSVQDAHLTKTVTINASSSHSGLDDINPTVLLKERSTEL

AC50, active:
CC[C@H](C)C(=O)O[C@H]1C[C@@H](C)C=C2C=C[C@H](C)[C@H](CC[C@@H]3C[C@@H](O)CC(=O)O3)[C@H]21 8.83 µM, CC(C)c1cccc(C(C)C)c1N1C(=O)c2ccc(O)cc2C1=O 4.32 µM, C[C@](N)(Cc1ccc(O)c(O)c1)C(=O)O 6.83 µM, O=C(OC[C@H]1O[C@@H](OC(=O)c2cc(O)c(O)c(OC(=O)c3cc(O)c(O)c(O)c3)c2)[C@H](OC(=O)c2cc(O)c(O)c(OC(=O)c3cc(O)c(O)c(O)c3)c2)[C@@H](OC(=O)c2cc(O)c(O)c(OC(=O)c3cc(O)c(O)c(O)c3)c2)[C@@H]1OC(=O)c1cc(O)c(O)c(OC(=O)c2cc(O)c(O)c(O)c2)c1)c1cc(O)c(O)c(OC(=O)c2cc(O)c(O)c(O)c2)c1 2.87 µM, CC(C)=CCC/C(C)=C\CO 4.26 µM, CCCCCCc1ccc(O)cc1O 11 µM, COc1ccc(-n2nc(C(F)F)cc2-c2ccc(S(C)=O)cc2)cc1 (stereo unspecified) 0.478 µM, CCOc1cccc(-n2cc(C(=O)N3CCN(c4cc(C(=O)O)c5ccccc5c4)CC3)nc2-c2ccc(C)cc2)c1 6.87 µM, CC(=O)c1ccc2c(c1)[C@H](NC(=O)c1ccc(F)cc1)[C@@H](O)C(C)(C)O2 11.3 µM, CCOC(=O)c1ccc(C2CCC(NC[C@H](O)COc3ccc(O)c(NS(C)(=O)=O)c3)CC2)cc1 (stereo partly specified) 8.48 µM

outcome, inactive:
Cc1ccc(C)c(O)c1
